Among all 360,000 compounds or so, about 25,000 (6.9%) were called active. A call without a number means that no potency is given here. About 9% were inconclusive and are not listed. Calls come from the whole dose curve; as a rule, active = well fitted inhibition curve with a large enough effect; inconclusive = small, poorly fitted or top-dose-only effect; inactive = flat fitted curve, though single readings scatter. Many of the other results were omitted from the sample, so actives are more common in it than they were.
Target: Luciferin 4-monooxygenase (Photinus pyralis) (UniProt P08659)
Experiment: qHTS profiling assay for firefly luciferase inhibitor/activator using purifed enzyme and Km concentrations of substrates (counterscreen for miR-21 project); note: nearly all actives have a fitted effect of over 55% in size
Settings: purified FLuc, luminescence inhibition; series mostly up to 57.5 µM
Summary of the method: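 Purified P. pyralis luciferase (10nM final) with 10uM D-luciferin and 10uM ATP (Km levels) in 50mM Tris acetate pH 7.5, 10mM Mg acetate, 0.01% Tween-20, 0.05% BSA; qHTS 6-point titration, ~60 µM downward; luminescence read.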
Potency is the fitted concentration of half-maximal effect.

Sequence of Luciferin 4-monooxygenase (Photinus pyralis) (P08659 whole entry, looked up): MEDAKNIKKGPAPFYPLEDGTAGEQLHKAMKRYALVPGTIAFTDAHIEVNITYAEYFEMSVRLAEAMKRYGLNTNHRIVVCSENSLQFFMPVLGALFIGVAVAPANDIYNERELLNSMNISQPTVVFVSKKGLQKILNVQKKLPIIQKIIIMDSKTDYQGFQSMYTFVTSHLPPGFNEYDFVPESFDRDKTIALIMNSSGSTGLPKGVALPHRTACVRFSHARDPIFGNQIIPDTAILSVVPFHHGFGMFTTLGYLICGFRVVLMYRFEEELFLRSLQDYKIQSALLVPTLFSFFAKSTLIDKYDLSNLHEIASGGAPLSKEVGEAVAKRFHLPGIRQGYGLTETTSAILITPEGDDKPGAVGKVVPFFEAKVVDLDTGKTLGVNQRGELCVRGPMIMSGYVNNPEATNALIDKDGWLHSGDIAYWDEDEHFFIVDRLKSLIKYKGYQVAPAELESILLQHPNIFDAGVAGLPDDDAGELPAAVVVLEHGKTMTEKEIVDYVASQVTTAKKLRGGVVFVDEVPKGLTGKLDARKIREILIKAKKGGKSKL

Row | SMILES | Potency | activity change, negative = inhibition
1 | O=C(/C=C/c1ccccc1)c1ccoc1 | 15.1 µM (active) | 
2 | Cc1cc(/C=C2/SC(=O)N(CC(=O)N3CCCC3)C2=O)ccc1N1CCOCC1 | 16.9 µM (active) | 
3 | O=C(/C=C(O)/C=C/c1ccc(O)cc1)/C=C/c1ccc(O)cc1 | inactive | 
4 | Cc1cccc(N2CCN(S(=O)(=O)c3ccc4[nH]c5c(c4c3)CCCCC5)CC2)c1C | inactive | 
5 | Cc1cc(Cl)ccc1OCc1nc(-c2ccncc2)no1 | 10.7 µM (active) | 
6 | COc1cccc(NC(=O)CN(C)C(=O)CSC(=S)N2CCCC2)c1 | inactive | 
7 | CCOC(=O)c1ccc(NC(=O)c2nc[nH]c2C(=O)N[C@@H](CCCCNC(=O)OC(C)(C)C)C(=O)OC(C)(C)C)cc1 | inactive | 
8 | O=c1oc(-c2ccco2)nc2sc3c(c12)CCCCC3 | 0.675 µM (active) | 
9 | COc1ccc(-c2[nH]ncc2/C=N/NC(=O)c2cc(Br)ccc2O)c(OC)c1 | inactive | 
10 | CS(=O)(=O)c1ccc2c(c1)SC1=NC(=O)/C(=C/c3ccco3)C(=N)N12 | 10.7 µM (active) | 
11 | Cc1ccc(S(=O)(=O)N2CC(O)C[C@H]2C(=O)OCC(=O)Nc2ccc(N3CCOCC3)cc2)cc1C (stereo partly drawn) | inactive | 
12 | Fc1ccc(-c2nn(-c3ccccc3Cl)c3c2cnc2ccccc23)cc1 | inactive | 
13 | O=C(NCCc1ccccc1)C(=O)NCC(c1ccco1)S(=O)(=O)c1ccccc1 (stereo not drawn) | inactive | 
14 | Cn1c(NN)nc2sc3c(c2c1=O)CCC3 | inactive | 
15 | COc1ccc(-c2nc3nc(C)cc(C)n3c2Nc2c(C)cccc2C)cc1 | inactive | 
16 | Cc1cccc(N2CCN(C(=O)CCn3c(=O)c4cccn4c4cccnc43)CC2C)c1 (stereo not drawn) | inactive | 
17 | Cc1cc(C)c2c(=O)[nH]c(SCC(=O)Nc3ccc(Br)cc3)nc2n1 | inactive | 
18 | Cc1nc2ccccc2c(=O)n1NC(=O)c1ccc(Cl)c([N+](=O)[O-])c1 | inactive | 
19 | COc1cc(OC)cc(-c2nnc(N(C)C(=O)c3ccncc3)s2)c1 | inactive | 
20 | CCOC(=O)c1cccc(NC(=O)c2cc(S(=O)(=O)N3CCCC(C)C3)cn2C)c1 (stereo not drawn) | inactive | 
21 | COc1cccc(Nc2ncccc2C(=O)O)c1 | 19 µM (active) | 
22 | O=[N+]([O-])c1ccc(C=Nc2ccc(Cl)cc2Cl)s1 | 2.13 µM (active) | 
23 | COc1ccc(Cn2cc(C(=O)c3ccc(C)cc3)c(=O)c3cc(OC)c(OC)cc32)cc1 | inactive | 

Row | SMILES | Potency | activity change, negative = inhibition
24 | CC(C)NS(=O)(=O)c1ccc(OCC(=O)Nc2ccc3c(c2)OCCO3)cc1 |  | 3.95% [at 2.3 µM] (inactive)
25 | O=C(CN1C(=O)NC2(CCCCCC2)C1=O)NCc1cccs1 | inactive | 
26 | CCOc1ccc(C(C(=O)NC2CCCC2)N(C(=O)c2snc(C(N)=O)c2N)C2CCCC2)cc1 (stereo not drawn) | inactive | 
27 | CC(=O)OCCN(CCCn1c(-c2ccncc2)nc2ccccc21)c1nc(-c2ccc(C)cc2)cs1 | inactive | 
28 | CC(C)c1nc2ccc(C(=O)O)cc2[nH]1 | 15.1 µM (active) | 
29 | COc1ccccc1N=C1SC(C)CN1C(=O)C1CCC1 (stereo not drawn) | inactive | 
30 | COc1cc(CNCCSc2nnnn2C)ccc1OCc1c(F)cccc1Cl | inactive | 
31 | CCOC(=O)N1CCN(Cc2nc3cc(NC(=O)CC)ccc3n2CC)CC1 | inactive | 
32 | Cc1cc2oc(C(=O)N(Cc3ccc(Cl)cc3)Cc3ccco3)c(C)c2cc1Cl | inactive | 
33 | Cc1c(C(=O)Nc2cccc(Cl)c2)oc2ccc(S(=O)(=O)N3CCOCC3)cc12 | inactive | 
34 | CCC(=O)N1CCc2cc(Br)cc(S(=O)(=O)NCc3ccc(Cl)cc3)c21 | inactive | 
35 | CCOc1ccc(-c2n[nH]c3c2C(c2ccccc2OC)N(c2ccc(Br)cc2)C3=O)cc1 (stereo not drawn) | inactive | 
36 | CC1Cc2cc(S(=O)(=O)CCC(=O)Nc3ccc(F)c(Cl)c3)ccc2N1C(=O)C1CC1 (stereo not drawn) | inactive | 
37 | COc1cccc(C(=O)Nc2nnc(S(=O)(=O)N(C)c3ccccc3)s2)c1 | inactive | 
38 | COc1ccccc1-c1cc(C(F)(F)F)nc(S(=O)(=O)CCCC(=O)Nc2ccc(F)cc2F)n1 | inactive | 
39 | Cc1ccc(/C=N/NC(=O)COc2ccccc2-c2ccccc2)cc1 | inactive | 
40 | O=C(O)c1cscn1 | inactive | 
41 | c1ccc(-n2ncc3c2ncn2c(C4CCCCC4)nnc32)cc1 | inactive | 
42 | C/C(=N/NC(=O)c1ccn(C)n1)c1ccncc1 | inactive | 
43 | Cc1oc2ncnc(N3CCCCC3)c2c1C(=O)N1CCN(c2cccc(Cl)c2)CC1 | inactive | 
44 | Nc1nc(SCC(=O)Nc2ccc(Cl)c([N+](=O)[O-])c2)n[nH]1 | inactive | 
45 | Cc1cccc(-n2cnc(C(=O)Nc3cccnc3)c2)n1 | 10.7 µM (active) | 
46 | COc1ccc(CCNC(=O)COC(=O)C2CC2C)cc1 (stereo not drawn) | inactive | 

Row | SMILES | Potency | activity change, negative = inhibition
47 | CCC1CCCCN1C(=S)Nc1ccc(S(=O)(=O)Nc2ncccn2)cc1 (stereo not drawn) | inactive | 
48 | O=C1N=C(N2CCc3ccccc3C2)S/C1=C\c1ccc(O)cc1 | 16.9 µM (active) | 
49 | Cc1ccc2cc(C#N)c(SCC(=O)NCC3CCCO3)nc2c1C (stereo not drawn) | inactive | 
50 | CCCCn1c(N)c(N(CCC(C)C)C(=O)COC(=O)c2cccnc2OCC)c(=O)[nH]c1=O | inactive | 
51 | O=C(CSc1ncn[nH]1)Nc1nc(-c2cccc([N+](=O)[O-])c2)cs1 | inactive | 
52 | C/C(=C\c1ccccc1)C1NC(=O)c2c(sc3c2CCCC3)N1 (stereo not drawn) | inactive | 
53 | Cc1ccccc1CSc1nnc(-c2cccnc2)n1N | inactive | 
54 | O=C(NCCc1ccccc1)c1ccc2c(c1)N(Cc1ccc(F)cc1)C(=O)c1ccccc1S2(=O)=O | inactive | 
55 | Nc1ccccc1Sc1cc(Cl)nnc1Cl | inactive | 
56 | O=C(Nc1ccccc1Cl)Nc1cccc2cccnc12 | 12 µM (active) | 
57 | COc1cccc(C(=O)N(Cc2cccc(Cl)c2)Cc2ccco2)c1 | inactive | 
58 | Oc1ccc(C2Nc3cccc4cccc(c34)N2)cc1 | 16.9 µM (active) | 
59 | COc1ccc(CNC(=O)/C(C#N)=C/c2cccc(OC)c2OC)cc1 | inactive | 
60 | Cc1cc2ccccc2n1CCNC(=O)c1ccc(F)cc1 | inactive | 
61 | COc1ccc(/C=C(\NC(=O)c2ccc(OC)c(OC)c2)C(=O)NCCc2c[nH]c3ccccc23)cc1 | inactive | 
62 | O=C(NCc1cccnc1)c1nc(-c2cccs2)no1 | inactive | 
63 | COc1ccccc1-c1nnc(SCC(=O)N2CC(C)CC(C)C2)o1 (stereo not drawn) | inactive | 
64 | COc1ccccc1C(=O)Nc1ccc(OCc2nnc3c4ccccc4c(C)nn23)cc1 | 4.26 µM (active) | 
65 | O=C1c2cccc3c([N+](=O)[O-])ccc(c23)C(=O)N1CC1CCCO1 (stereo not drawn) | inactive | 
66 | CNC(=S)N/N=C/c1cn(Cc2ccc(C)cc2)c2ccccc12 | inactive | 
67 | Oc1ccc(-c2nc3ccc(Cl)cn3c2Nc2ccc3c(c2)OCO3)cc1 | inactive | 
68 | O=C(Nc1ccccc1)Nc1nc2ccccc2s1 | 0.849 µM (active) | 
